This is a sample that favours compounds with a hit; in the whole collection about 4.3% have one here.
FAS-TE inh – inhibitors of human fatty acid synthase thioesterase domain. P49327. recombinant FAS-TE, OMFH fluorogenic substrate, fluorescence endpoint. inhibition, % at 15 µM. 0.67% of 360,000 active;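 active means compounds whose normalised, plate-corrected inhibition of enzyme fluorescence in the single-dose primary screen is 50% or more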;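 further: 0% = DMSO with enzyme and 100% = substrate without enzyme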
GRIN3A LBD mod – modulates the human NR3A ligand-binding domain; Tm shift relative to glycine control, % at 25 µM; NR3A LBD differential scanning fluorimetry, Tm shift; 0% = protein alone, 100% = glycine-bound protein; 2.5% of 340,000 active;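 active means melting temperature shift of at least 10% of the positive control shift, at one fixed dose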
NadD block – blocks S. aureus nicotinate mononucleotide adenylyltransferase. inhibition, % at 20 µM. 0.78% of 360,000 active. purified NadD enzyme, colorimetric absorbance read-out; in the data active means inhibition above about 26%
rCAG binder – r(CAG) repeat RNA binding; TO-PRO-1 dye displacement fluorescence; 1.3% of 370,000 active; AID 651821; inhibition, % at 3 µM;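 active means inhibition above the plate cutoff, the mean of all test compounds on that plate plus 3 SD, cut at about 35% in these data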;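 further: 0% = DMSO alone and 100% = 100 µM mitoxantrone as full dye displacement; higher means more dye released from RNA so lower well fluorescence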
The depositor's hits bear a star; / = no result shown.

SMILES | FAS-TE inh | GRIN3A LBD mod | NadD block | rCAG binder
Cc1ccc(OCC(=O)N/N=C/c2c[nH]c3ccccc23)c([N+](=O)[O-])c1 | -4 | 24* | 11 | 20
Cc1cc(Cl)ccc1Oc1ccc(C(N)=O)cc1[N+](=O)[O-] | -1 | 2 | 1 | -1
CCOC(=O)CC[C@H]1CC[C@]2(CCCN(C(=O)C(C)(C)C)C2)O1 | / | / | / | -2
O=C(Nc1ccc(F)cc1)Nc1c(-c2ccc(C(F)(F)F)cc2)nc2ncccn12 | / | / | / | 18
COc1cccc(Nc2c(Nc3cccc(OC)c3)c(=O)c2=O)c1 | 0 | 6 | 7 | 3
Cc1ccc(O)c(NC(=S)NC(=O)c2ccc(-c3ccc(Cl)cc3)o2)c1 | 18 | 29* | 6 | 14
Cc1ccccc1NC(=S)NCc1ccc2c(c1)cc(C)n2C | -1 | -3 | 2 | 13
COC(=O)[C@H](Cc1ccccc1)NC(=O)[C@H]1O[C@@H](n2cnc3c(=O)[nH]c(N)nc32)[C@H](O)[C@@H]1O | / | / | / | 2
COC(=O)[C@H](C(C)C)N(Cc1cn(CC2CCCCC2)nn1)S(=O)(=O)c1ccc(F)cc1Br | / | / | / | 4
COc1c(F)c(F)c(C(=O)Nc2ccc(-c3nc4ccccc4[nH]3)cc2)c(F)c1F | -8 | 13* | -5 | 1
Cc1ccc(Oc2ncccc2/C=N/OCc2ccc(Cl)cc2Cl)cc1 | 16 | 14* | -1 | -2
COc1cc(/C=N/n2c(-c3ccc4c(c3)NC(=O)CO4)csc2=Nc2cccc(C)c2)ccc1O | 37 | -3 | 35* | 16
Cc1[nH]c2ccccc2c1/C=N/Nc1ccccn1 | / | / | / | 16
COc1ccccc1C(=O)/C=C/c1ccc(N2CCCCC2)c([N+](=O)[O-])c1 | 10 | -5 | 5 | 3
COc1ccc(OCCOC(=O)Nc2ccccc2)cc1 | 8 | 33* | -9 | -5
COCc1cccc(-c2cc(C(=O)OC)c3n(c2=O)CCC3)c1 | / | / | / | 1
CCOC(=O)c1sc(NC(=O)c2cccc(S(=O)(=O)N3c4ccccc4CC3C)c2)cc1C (centres undefined) | 16 | 13* | 0 | 24
COc1ccc(OC)c(C(=O)c2ccc(C(=O)c3cc(OC)ccc3OC)cc2)c1 | 30 | 20* | -6 | 1
Cc1ccc(NC(=O)c2cc(-c3ccccc3O)n[nH]2)cc1Cl | -5 | 26* | 14 | 0
O=C(NNC(=O)c1cc(-c2ccc(Cl)c(Cl)c2)nc2ccccc12)Nc1ccccc1 | 33 | 29* | 22 | 12
O=C(c1cc2ccccc2c(=O)o1)N1CCCC1 | / | / | / | 0
O=C(Nc1ccccn1)c1ccc(Br)s1 | -1 | 2 | -2 | -2
COc1ccc(OC)c(-c2cc(C(=O)Nc3ccccc3C(N)=O)c3ccccc3n2)c1 | 20 | 11* | 3 | 5
Cc1cccc(OCC(=O)N/N=C/c2cn[nH]c2-c2ccc(Cl)c(Cl)c2)c1 | -8 | 27* | 11 | 6
Cc1sc(NC(=O)Nc2ccccc2)c(C(N)=O)c1C | 2 | 13* | 1 | 2
SMILES | FAS-TE inh | GRIN3A LBD mod | NadD block | rCAG binder
Cc1ccccc1NC(=O)C[C@H]1CC[C@H]2[C@@H](COc3ccc(NC(=O)Nc4ccccc4)cc3C(=O)N2C)O1 | / | / | / | 7
C#CCOCCOCCOCCNc1nc(N2CCN(C(=O)CCCCCCCCCCNC(=O)[C@@H](CCC(=O)O)n3cc(CCCCCN)nn3)CC2)nc(N2CCN(C(=O)CCCCCCCCCCNC(=O)[C@H](CO)n3cc(CCCCCN)nn3)CC2)n1 | -14 | -1 | 0 | /
O=[N+]([O-])c1ccc(N/N=C/c2c[nH]c3ccccc23)c(S(=O)(=O)Nc2ccc(Cl)cc2)c1 | 11 | 513* | 16 | 6
COc1ccc(C(=O)N/N=C2/SCC(=O)N2Cc2ccc3c(c2)OCO3)cc1OC | -6 | 11* | 0 | -2
CC(=O)C1=C(C)N(CC(C)C)C(=S)NC1c1cccc(Cl)c1 (centres undefined) | / | / | / | 0
O=C(Nc1ccc(O)cc1)c1cc2ccccc2c(=O)s1 | 5 | 24* | -1 | 8
CCOC(=O)c1ccc(NC(=O)C2COc3ccccc3O2)cc1 (centres undefined) | 16 | -1 | -5 | 1
Cc1nnc(SCC(=O)Nc2ccccc2NC(=O)CSc2nnc(C)s2)s1 | -9 | -5 | 6 | -2
CN1Cc2nnn(Cc3ccccc3)c2-c2cc(N3CCCCC3)ccc2S1(=O)=O | / | / | / | 4
Cc1ccccc1NC(=S)N=Nc1c(O)n(C)c2ccc(S(=O)(=O)N3CCOCC3)cc12 | 21 | -4 | 16 | 11
C#CCN1C(=O)S/C(=C/c2cc(C)n(CC)c2C)C1=O | 4 | 33* | -3 | 3
O=C(CSc1ccccn1)Nc1ccc2c(c1)oc1ccccc12 | 23 | 26* | -1 | 10
O=C1NC(Cc2ccc(O)cc2)c2nc3cc(F)c(F)cc3c(=O)n2-c2cc3ccccc3cc21 (centres undefined) | 18 | / | 21 | 16
COc1ccc(NC(=O)c2ccc(NC(=O)CN3CCN(c4ccccc4)CC3)cc2)cc1 | -5 | 19* | 2 | 3
COc1ccc(S(=O)(=O)N2CCCC2CNC(=O)C(=O)Nc2cccc(F)c2)cc1 (centres undefined) | 9 | -3 | -6 | 1
COc1ccc(-c2cnc3c(c2)CCC3(C#N)C#N)cc1 | 10 | -8 | -5 | -1
CCOc1ccc2nc(N3CCOCC3)nc(C)c2c1 | 1 | -1 | 4 | -5
Cc1cc(NCc2ccccn2)ccc1Br | -1 | 11* | -2 | 2
CC(=O)N1CCc2cc(S(=O)(=O)NC3CCN(C(=O)CCl)CC3)ccc21 | / | / | / | 2
CSc1nc2ccc(NS(=O)(=O)c3cccc(Cl)c3Cl)cc2s1 | 17 | 16* | 0 | 29
O=S(=O)(c1ccc(F)cc1)N1CCCc2nc(-c3ccc(F)cc3)ccc21 | / | / | / | 3
CCc1ccc(N2C(=O)C[C@@](C#N)(C(=O)OC)[C@H]2c2ccccc2)cc1 | / | / | / | 1
COc1ccc(OC)c(S(=O)(=O)N/N=C(/C)c2c[nH]c3ccccc23)c1 | -2 | 25* | 2 | 2
O=C(Nc1ccc(-c2nc3ccccc3[nH]2)cc1)c1c(F)c(F)c(F)c(F)c1F | 1 | 16* | 2 | -1
O=C(CSc1nnc(-c2cccnc2)n1C1CCCCC1)NC1CCCCCC1 | / | / | / | 1
SMILES | FAS-TE inh | GRIN3A LBD mod | NadD block | rCAG binder
Cc1cccc(C(=O)N2CCCC(N3CCN(c4cccc(Cl)c4)CC3)C2)n1 (centres undefined) | -1 | 13* | -4 | -8
CCOC(=O)[C@]12CCCC=C1N(Cc1ccc(OC)cc1)C(=O)[C@@H]2CC(=O)N1CCCCC1 | / | / | / | -1
COc1ccc(CN2CCC(CNC(=O)Nc3ccccc3)CC2)cc1 | / | / | / | 0
Cc1ccc(-c2nnn(CC(=O)Nc3ccc4nn(-c5ccccc5)nc4c3)n2)o1 | -2 | 0 | 34* | 5
O=[N+]([O-])c1cccc(/C=C/c2nc3ccc([N+](=O)[O-])cc3[nH]2)c1 | 19 | 16* | 6 | 11
C[C@@H]1COc2cc(Br)ccc2S(=O)(=O)N1Cc1cn(Cc2ccccc2)nn1 | / | / | / | 3
CC(C)C(=O)N[C@H]1[C@H](O)CCC[C@]12C(=O)N(Cc1ccccc1)c1ccccc12 | / | / | / | 4
COc1ccc(-n2nnnc2-c2cccnc2)cc1 | -7 | 15* | -2 | 2
COCCCNC(=O)C[C@H]1C[C@@]2(C(=O)OC)C(=C[C@H](C(C)C)O[C@@H]2C2CC2)N(Cc2ccccc2)C1=O | / | / | / | -2

High-throughput results from PubChem BioAssay.
